Assay outcomes: PubChem, several laboratories
Only some compounds are listed: those with a hit (about 4.1% of all), similar ones and a draw of the others.
NALP1 inh = blocks the NALP1 inflammasome reconstituted in yeast; S. cerevisiae NALP1/ASC/caspase-1 growth, X-gal OD620, 72 h; inhibition, % at 10 µM; hit rate 0.61% among 280,000; in the data active = inhibition mostly above about 24%, no sharp cut-off; inactive = mostly below about 32%
tim10-1 inh = tim10-1 yeast growth inhibition | hit rate 2.2% among 330,000 | S. cerevisiae tim10-1 ts strain growth, BacTiter-Glo, 24 h | AID 463190 | inhibition, % at 20 µM;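 active = inhibition of at least 40%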;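 also: mutant grown at 25 °C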
TIM10 inh = TIM10 yeast growth inhibition; S. cerevisiae TIM10 strain growth, BacTiter-Glo luminescence, 24 h; hit rate 1.4% among 330,000; inhibition, % at 10 µM; AID 463195;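 active = inhibition of 40% or more at the single tested concentration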;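 also: wild-type TIM10 isogenic control strain grown at permissive 25 °C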
tim23-1 inh = inhibits growth of tim23-1 mutant yeast; hit rate 1.3% among 330,000; S. cerevisiae tim23-1 growth, BacTiter-Glo luminescence, 24 h; inhibition, % at 20 µM; AID 463212;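 active = growth inhibition of the mutant yeast at or above 50%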;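 also: temperature-sensitive mutant grown at 25 °C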
PfHsp90 set2 = reduces growth (ATP signal) of yeast expressing P. falciparum Hsp90. inhibition, % at 9.4 µM. hit rate 0.32% among 310,000. S. cerevisiae expressing PfHsp90, BacTiter-Glo ATP, 48 h; yeast lacking PDR1 and PDR3 efflux regulators;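 active = every replicate shows inhibition above about 80%, whatever the replicate mean, limit read from the data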
NALP3 yeast inh = NALP3 inhibition in yeast. Yeast reconstituted NLRP3/ASC/caspase-1, beta-gal luminescence, 24 h. inhibition, % at 10 µM. hit rate 0.39% among 330,000. AID 2825;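 active = inhibition of 50% or more; inactive = inhibition below 50%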
Each line names hits and unclear results; the compound was inactive in the other large screens.

Nc1ccccc1C#CC(=O)c1ccccc1	PfHsp90 set2 114
CC(Sc1nnc(Nc2ccccc2F)s1)C(=O)NC1CC1 (stereo not drawn)	none (no result: NALP1 inh)
COc1cc2c(cc1NC(=O)CN1CCN(S(=O)(=O)c3ccc(C)cc3)CC1)oc1ccccc12	none
O=C(Nc1ncccc1O)c1ccc(Oc2ccccc2)cc1	NALP1 inh 43
O=C(c1ccccc1)c1ccccc1N1C(=O)C=CC1=O	PfHsp90 set2 107
CCOC(=O)C1(Cc2cccc(OC)c2)CCCN(C(=O)CNC(C)=O)C1 (stereo not drawn)	none
CCOc1cc(-c2nc(-c3ccncc3)no2)cc(OCC)c1OCC	NALP1 inh 22
COc1cc(C2C(C#N)=C(N)N(N(C)C)C3=C2C(=O)CC(C)(C)C3)cc(OC)c1OC (stereo not drawn)	none
Cc1ccc(O)c(N=Cc2sc3ccccc3c2Cl)c1	none
CC(=O)N1CCN(c2ccccc2NC(=O)c2cc3ccccc3o2)CC1	none
COC(=O)C1(C)NC(c2ccc(OC)cc2)C2C(=O)N(c3ccccc3)C(=O)C21 (stereo not drawn)	none
CN(C)c1ccnc(Oc2ccc(Cl)cc2)c1C#N	NALP1 inh 16
COc1ccc(OCC(=O)N/N=C/c2cccn2-c2cccc(C(=O)O)c2)cc1	none (no result: NALP1 inh)
COc1c(Cl)cnn(-c2ccc(Cl)c(Cl)c2)c1=O	NALP1 inh 37
CCOc1ccccc1C(=O)N[C@H](C(=O)Nc1cc(S(=O)(=O)N(C)C)ccc1OC)C(C)C	NALP1 inh 24
COCCCNS(=O)(=O)c1ccc(S(=O)(=O)N2CCCC2)cc1	NALP1 inh 38
CSc1ccc(/C=C/C(=O)c2ccc(NC(C)=O)cc2)cc1	NALP1 inh 53
COc1ccc2c(c1)OC[C@H]1[C@H]2N2C(=O)c3cc(F)ccc3NC(=O)[C@@]2(C)[C@H]1c1ccccc1	none (no result: NALP1 inh)
CN(CC(=O)Nc1cccc(F)c1)C(=O)c1cn(-c2ccccc2)nc1-c1ccc(Cl)cc1	PfHsp90 set2 98 (no result: NALP1 inh)
CN(C)c1ccnc(Oc2ccccc2)c1C#N	none (no result: tim10-1 inh, TIM10 inh, tim23-1 inh, NALP3 yeast inh)
Cc1cccc(-c2noc(CCC(=O)NCCc3ccccc3)n2)c1	none
N#CSCC(=O)c1cccc2ccccc12	PfHsp90 set2 97 (no result: tim10-1 inh, TIM10 inh, tim23-1 inh, NALP3 yeast inh)
CCNC(=O)c1c(NC(=O)c2cc(-c3cc(C)cc(C)c3O)n[nH]2)sc2c1CCCC2	none (no result: NALP1 inh, tim10-1 inh, TIM10 inh, tim23-1 inh, NALP3 yeast inh)
O=C(NNC(=S)NC(=O)c1ccco1)c1ccc(F)cc1	none
COc1ccc(NS(=O)(=O)c2ccc(OCC(=O)N3CCOCC3)cc2)cc1Cl	none
CCc1ccc(OCC(=O)Nc2ccc3c(c2)OCCO3)cc1	none
CCn1c(CNc2ccc(Cl)cc2)nnc1SCc1ccc(C)cc1	PfHsp90 set2 81
CCOC(=O)Cn1c(=O)oc2cc(S(=O)(=O)NCCC(C)C)ccc21	NALP1 inh 41
Cc1ccc2c(c1)nnn2C1CCN(C(=O)NC23CC4CC(CC(C4)C2)C3)CC1	none (no result: PfHsp90 set2)
CCC(OC(=O)C1=Cc2ccccc2OC1)C(=O)NCc1ccco1 (stereo not drawn)	NALP1 inh 33
O=C(CCC(=O)N(CC(=O)NC1CCCC1)c1cccc(F)c1)Nc1nccs1	none
Cc1c(NC(=O)Nc2cccc(C#N)c2)c(=O)n(-c2ccccc2)n1C	none
CCc1ccc(OCC(=O)NNC(=S)NC(=O)C2CC2)c(Br)c1	PfHsp90 set2 108
O=C(COC(=O)Cn1cnc2ccccc21)Nc1ccc2c(c1)C(=O)c1ccccc1C2=O	NALP1 inh 50
CCCCCCCCOC(=O)c1cc([N+](=O)[O-])c(Sc2ncnc3nc[nH]c23)c([N+](=O)[O-])c1	PfHsp90 set2 107 (no result: NALP1 inh, tim10-1 inh, TIM10 inh, tim23-1 inh, NALP3 yeast inh)
Nc1c2c(nc3ccc(Br)cc13)N(Cc1ccccc1)CC2	NALP1 inh 56
COc1cc(C=NO)nc(-c2ccccn2)c1	PfHsp90 set2 98 (no result: NALP1 inh, tim10-1 inh, TIM10 inh, tim23-1 inh, NALP3 yeast inh)
C=C(C)CSc1nc2sc3c(c2c(=O)n1-c1ccc(OC)cc1)CCN(C)C3	none (no result: PfHsp90 set2)
CCC(CC)NC(=O)C1CCN(S(=O)(=O)c2cccs2)CC1	NALP1 inh 33
CC(C)c1ccc(N=C2NN=C(c3cccs3)CS2)cc1	NALP1 inh 38
Cc1ccccc1Oc1cc(-n2ncc(Cl)c(Cl)c2=O)ncn1	PfHsp90 set2 97 (no result: tim10-1 inh, TIM10 inh, tim23-1 inh, NALP3 yeast inh)
Cc1ccc(OCCn2cc(/C=C(\C#N)C(=O)NCC3CCCO3)c3ccccc32)cc1C (stereo not drawn)	NALP1 inh 45
CCCC(=O)C1=C(O)C(C(=O)OC)C(C)(C)CC1=Nc1ccc(C)cc1 (stereo not drawn)	none
Cc1csc(NC(=O)c2cccs2)n1	none
O=C1NC[C@H](Cc2ccccc2)N(CC2CCN(CCCC3CCCC3)CC2)C1=O	none (no result: NALP1 inh, tim10-1 inh, TIM10 inh, tim23-1 inh, NALP3 yeast inh)
Cc1ccc(CSc2nc3ccsc3c(=O)n2Cc2ccccn2)cc1	PfHsp90 set2 78
CC(C)C1Nc2c(O)cc(Cl)c([N+](=O)[O-])c2C2C=CCC21 (stereo not drawn)	PfHsp90 set2 110 (no result: tim10-1 inh, TIM10 inh, tim23-1 inh, NALP3 yeast inh)
O=C(O)CCN=CC1=C(O)CC(c2ccccc2)CC1=O (stereo not drawn)	none
Cc1ccc(CN2C(=O)CCSc3ccc(Cl)cc32)cc1	NALP1 inh 36
CN1CCC(Oc2ccc(Sc3ccccc3)cc2)CC1	NALP1 inh 49
Cc1[nH]n(-c2ccccc2)c(=O)c1C(c1ccc(C(=O)O)cc1)c1c(C)[nH]n(-c2ccccc2)c1=O	none
CCOC(=O)C1CCN(C(=S)Nc2ccccc2)CC1	none
CN(C)CCN(C(=O)/C=C/c1cccs1)c1nc2c(F)cc(F)cc2s1	NALP1 inh 59
Cc1cc2nc3c(=O)[nH]c(=S)[nH]c3nc2cc1NC(=O)C(F)(F)F	none
O=C(CCC(=O)c1ccc(Cl)s1)Nc1ncccc1O	none (no result: NALP1 inh)
CC(=O)c1ccc2c(c1)Cc1cc(C(C)=O)ccc1-2	none
O=C(O)c1cccc2c1Cc1cc([N+](=O)[O-])ccc1-2	PfHsp90 set2 115 (no result: NALP1 inh, tim10-1 inh, TIM10 inh, tim23-1 inh, NALP3 yeast inh)
O=C(Nc1cccnc1Cl)C1CCCN(c2ncnc3c2nc2n3CCCCC2)C1 (stereo not drawn)	none
CCOC(=O)CNC(=O)CNC(=O)Cn1ccc2ccccc2c1=O	NALP1 inh 40
OC(Cn1cncn1)(c1ccc(F)cc1)c1ccc(Cl)cc1 (stereo not drawn)	PfHsp90 set2 94
Cc1csc(NC(=O)C(CC(C)C)NS(=O)(=O)c2ccc3c(c2)oc(=O)n3C)n1 (stereo not drawn)	NALP1 inh 46
COc1ccc(N2C(=O)CC(Sc3n[nH]c(-c4cccc(C)c4)n3)C2=O)cc1 (stereo not drawn)	none (no result: PfHsp90 set2)
C=CCNC(=O)N[C@@H](Cc1ccccc1)C(=O)OC	none
O=C(Nc1ncnc2sc3c(c12)CCCCC3)c1ccccc1	none (no result: PfHsp90 set2)
CCCn1c(N)c(N2CCCCC2)c(=O)n(CC(=O)Nc2ccccc2C)c1=O	NALP1 inh 37
